KB-V1 cytotox: KB-V1 MDR subline cytotoxicity; KB-V1 MDR cells viability, CellTiter-Glo, 72 h; Potency, µM (top dose mostly 46.1 µM), most hits filed as cytotoxic; 400,000 compounds, 3.4% hits; AID 1347076; further: nearly all actives have a fitted effect of over 60% in size
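Cytotoxicity toward P-gp-expressing KB-V1 cells was determined as loss of CellTiter-Glo luminescence after 72 h at 37 degrees C. Compounds were tested in quantitative HTS format across a concentration range, with curves fitted to normalized data.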
MCF10A rereplic: DNA re-replication induction in MCF 10a cells; AID 624296; MCF 10A DNA re-replication, Hoechst nuclear intensity, 48 h; Potency, µM (top dose mostly 46.1 µM), actives largely listed as activators; 350,000 compounds, 2.9% hits; further: nearly all actives have a fitted effect of over 50% in size
ELG1 DNA repair: ELG1-dependent DNA repair inhibition | 330,000 compounds, 2.3% hits | AID 504467 | HEK293T ELG1-luciferase reporter, luminescence, 16 h; DNA damage induced by 5-fluorouridine | Potency, µM (titrated, usually from 46.1 µM), usual class: inhibitors; further: nearly all actives have a fitted effect of over 55% in size
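In this reporter screen, reduction of luminescence relative to DMSO vehicle indicated activity. Compounds and 5-fluorouridine were added together to 2,000 cells per well, incubated for 16 hr at 37 °C, then developed with ONE-Glo.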
KB-3-1 tox: KB-3-1 parental cell cytotoxicity; KB-3-1 viability, CellTiter-Glo ATP luminescence, 72 h; Potency, µM (doses to about 46.1 µM), usual class: cytotoxic; 400,000 compounds, 1.4% hits; further: nearly all actives have a fitted effect of over 60% in size
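Cells are dispensed, compounds pinned in, plates held at 37 °C for 72 h, then CellTiter-Glo is added and luminescence read after 10 minutes. Cell line: parental KB-3-1 in phenol-red-free DMEM, 10% FBS.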
SW480 rerep: induces DNA re-replication in SW480 colon adenocarcinoma cells. SW480 DNA re-replication, Hoechst DNA content imaging, 48 h. Potency, µM (highest dose often 46.1 µM), hits mostly activators. 340,000 compounds, 1.8% hits; further: nearly all actives have a fitted effect of over 55% in size
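Hoechst fluorescence of nuclei (405 nm excitation, 500-530 nm emission) measured by plate-scanning imager after 48 hr compound exposure at 37 C; re-replication scored as increased number of nuclei with elevated intensity.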
Hits are given with their value; i = inactive; ? = inconclusive; nt = no result given; [ ] = remark or other dose. Most compounds without a hit are left out; they make up all but 8.2% or so of the library. The call rests on the fitted dose curve; in most records, active means well fitted curve in the direction sought with a large enough effect; inconclusive means small, poorly fitted or top-dose-only effect, or another doubt; inactive means no such curve, though single readings can be large; an effect the other way counts as inactive or inconclusive.

SMILES	KB-V1 cytotox	MCF10A rereplic	ELG1 DNA repair	KB-3-1 tox	SW480 rerep
O=C(NC1CCN(Cc2nnnn2CCc2ccccc2)CC1)c1ccccc1F	16µM	i	i	i	i
O=C(OCn1ncc(Br)c(Br)c1=O)c1ccc(F)cc1	5.2µM	4.6µM	?	3.3µM	4.1µM
Cc1cccc(N=C2Sc3nc4c(C)c(C)ccc4cc3CN2CCN2CCOCC2)c1	i	11.6µM	9.2µM	i	i
Cc1nnc(SCC(=O)NC(=O)Nc2ccc3c(c2)OCCO3)s1	i	i	?	i	i
Cc1ccc(C2=NOC(=O)/C2=C\c2ccc(C)o2)cc1	i	16µM	?	i	?
Cc1ccc(-n2c(C)nc3c(cnn3-c3ccc(C)c(C)c3)c2=O)cc1C	i	i	i	i	i
O=C(Nc1nc2n(n1)C(c1ccc(F)cc1)C=C(c1ccccc1)N2)c1cccc([N+](=O)[O-])c1 (stereo unspecified)	i	nt	nt	?	nt
N#Cc1c(NC(=O)CSc2nc3c(c(C(F)(F)F)n2)CCc2ccccc2-3)sc2c1CCCC2	?	i	i	i	i
O=C(CCS(=O)(=O)c1cccs1)Nc1ccc(C(=O)NCc2ccc(F)cc2)cc1	i	i	i	i	i
CC1=C(C(=O)OC(C)C)C(c2ccc(C)o2)C(C(=O)OC(C)C)=C(C)N1	i	i	18µM	i	i
O=C(CSc1nnc(-c2ccccc2Br)n1-c1ccccc1)c1ccc(F)cc1	18µM	nt	nt	?	nt
CC(NC(=O)c1ccnc(C(C)(C)C)c1)c1ccccc1 (stereo unspecified)	18.4µM	i	i	?	i
Cc1ccccc1OCC(=O)N/N=C/c1ccc([N+](=O)[O-])o1	i	23µM	?	i	1.2µM
c1ccc(CNc2ccc3c(c2)ncn3C2CCCCC2)nc1	i	21µM	?	i	23µM
C[C@@H]1CN([C@H](C)CO)S(=O)(=O)c2ccc(-c3ccc(C#N)cc3)cc2O[C@H]1CN(C)C(=O)Nc1cc(F)ccc1F	i	nt	nt	i	nt
S=C(NCCN1CCOCC1)N/N=C/c1c2ccccc2cc2ccccc12	?	i	?	?	i[9.22 µM]
COc1ccc(NC(=O)CSc2nc3ccccc3nc2N2CCCC2)cc1Cl	i	23µM	i	i	i
CCOCCn1c(C)c(C(=O)OCC)c2cc(O)c3ccccc3c21	2.06µM	i	i	i	i
Cc1c(CNC(C)CCc2ccccc2)c(C(=O)O)c(C)n1Cc1ccc(F)cc1 (stereo unspecified)	i	nt	nt	i	nt
O=C(c1ccccc1)c1cn[nH]c1-c1ccccc1O	i	i	i	i	i
COc1ccc(NC(=S)N(CCc2nc3cc(C)c(C)cc3[nH]2)Cc2cccnc2)cc1	i	i	16.4µM	i	i
O=C(O)CCCN1C(=O)/C(=C\c2ccc(-c3nc4ccccc4s3)o2)SC1=S	i	?	?	i	23µM
Cc1ccc(CNc2nc(N)c([N+](=O)[O-])c(NCc3ccccc3)n2)cc1	i	?	i	i	i
Cc1c(C)c2ccc(OCC(=O)N(C)C)c(C)c2oc1=O	i	i	?	i	i[9.22 µM]
CCN(CC)c1ccc(/C=N/N=C(N)N)c(O)c1	?	4.1µM	i	?	16µM
SMILES	KB-V1 cytotox	MCF10A rereplic	ELG1 DNA repair	KB-3-1 tox	SW480 rerep
O=C(Cn1cnc2onc(-c3ccc(F)cc3)c2c1=O)Nc1ccc(F)c(Cl)c1	i	nt	nt	i	nt
CSc1cccc(NS(=O)(=O)c2ccc3c(c2)CCN3C(C)=O)c1	i	?	?	i	i
Cc1cc(NC(=O)CN2C(=O)c3cccnc3Sc3ccccc32)ccc1Br	i	nt	nt	i	nt
CC(C)Cc1nc2oc3c(NCc4cccnc4)ncnc3c2c2c1CCC2	?	i	?	i	i
N#CC1=C(N)OC2=C(CN(Cc3ccccc3)C/C2=C\c2cccnc2)C1c1cccnc1 (stereo unspecified)	i	i	i	i	i
Cc1ccc2nccnc2c1	16µM	nt	nt	?	nt
COc1cc(CNC2CCCC2)cc(Cl)c1OCc1ccccc1F	23µM	i	i	i	i
COc1cccc(/C=N/NC(=O)c2ccncc2)c1OC(=O)c1ccc(Br)cc1	i	14.6µM	?	i	i
Cc1ccc2c(c1)N(CCCC(=O)NCCCN1CCCCC1)C(=O)CO2	i	i	i	i	i
Cc1ccc(CN2CC(C(=O)Nc3ccc(S(=O)(=O)N4CCCCC4)cc3)CC2=O)cc1 (stereo unspecified)	?	i	nt	i	?
Cc1nc2ccccn2c1C(=O)N=Nc1c(O)n(CCC(C)C)c2ccccc12	i	i	9.2µM	i	i
Cc1cc(-n2c(C)cc(C(=O)COc3cccnc3[N+](=O)[O-])c2C)no1	16.4µM	7.31µM	i	?	8.2µM
Cc1cccc2cc(C#N)c(NCCNC(=O)NC3CCCCC3)nc12	i	?	i	i	i
COc1ccc(/C=C/C(=O)N2CC(C)OC(C)C2)cc1OC (stereo unspecified)	i	i	i	i	i
COc1ccc2[nH]c(=O)c(CNc3cccc(C)c3)cc2c1	5.8µM	i	i	?	i
CC(=O)c1ccc(NC(=O)c2ccc3c(c2)nnn3C2CCCC2)cc1	?	nt	nt	i	nt
CN(C)CCCNc1ncnc2c1cnn2-c1ccccc1	?	i	?	i	i
COc1ccc(Nc2nc(-c3c[nH]c4ccccc34)cs2)cc1	i	16µM	?	?	?
CC1(C(=O)NS(C)(=O)=O)CCN1C(=O)Cc1ccc(-c2ccccc2)cc1 (stereo unspecified)	i	nt	nt	i	nt
O=C(O)C1CCCCC1C(=O)NC1C2CC3CC(C2)CC1C3 (stereo unspecified)	?	i	i	i	i
COc1ccc2oc(/C=C/N(C)C)c(C(=O)c3ccc(Cl)cc3)c2c1	i	6.3µM	i	i	i
CN1CCN(S(=O)(=O)c2ccc(N(C)Cc3c(F)cccc3Cl)nc2)CC1	i	?	i	i	i
O=C(CSc1ccccc1C(=O)NCc1ccccc1)NC1CCCCCCC1	3.3µM	i	i	i	i
O=C(c1cccs1)N1CCc2c([nH]c3ccccc23)C1c1ccc(Cl)cc1 (stereo unspecified)	12µM	?	i	12µM	?
Cc1cccc(N2CCN(C(=O)c3cc(C)oc3C)CC2C)c1 (stereo unspecified)	15µM	?	i	18µM	i
O=C(C[n+]1ccccc1)N/N=C/c1cc(Br)cc(Br)c1O	i	?	20.6µM	i	?
CN(C)c1ncnc2c1ncn2[C@H]1CN(Cc2ccc3c(c2)OCO3)C[C@@H](CO)O1	i	nt	nt	i	nt
O=C(COC(=O)c1ccccn1)NCc1cccs1	?	?	i	i	i
COc1ccc(NS(=O)(=O)c2cc(NC(=O)c3cc(F)c(F)cc3Cl)ccc2N2CCOCC2)cc1	i	i	?	i	?
CCCN(CC(=O)Nc1ccccc1OC)C(=O)c1cccc(S(=O)(=O)Nc2ccc(OC)cc2)c1	i	i	i	i	i

Compound activity: PubChem BioAssay, National Center for Advancing Translational Sciences (NCATS)
